The source of these data is publication PMC7862700, “An all-to-all approach to the identification of sequence-specific readers for epigenetic DNA modifications on cytosine”.

What all share (test): DAPPL (digital affinity profiling via proximity ligation, sequencing); 10 mM Tris-HCl pH 7.5, 50 mM NaCl, 1 mM DTT, 4% glycerol, room temperature, 30 min; GST-TFs on glutathione beads, 16-mer random dsDNA library, 0.1% formaldehyde crosslink after washing; high values mean tight binding
The target in one test is T1, FEV (Homo sapiens, UniProt Q99581 1-238).
T1 sequence: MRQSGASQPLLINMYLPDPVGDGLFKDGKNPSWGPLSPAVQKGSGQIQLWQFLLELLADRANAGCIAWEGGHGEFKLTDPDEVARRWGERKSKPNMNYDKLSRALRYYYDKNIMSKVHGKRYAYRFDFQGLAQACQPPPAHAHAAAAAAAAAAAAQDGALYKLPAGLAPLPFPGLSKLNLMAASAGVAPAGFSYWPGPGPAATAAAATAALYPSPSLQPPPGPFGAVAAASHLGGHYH
The conditions noted are these: protein: recombinant; tags: N-terminal GST; dsDNA, one strand shown. Summed up:
(§1)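 In yeast, human transcription factors were expressed with a GST fusion, then pulled down on glutathione beads and given DNA barcodes. Pooled with a tag-only sample, they were exposed to 200 nmole of a 16-mer random double-stranded DNA library (Tris/NaCl/DTT/glycerol buffer, room temperature, 30 min), washed, crosslinked with 0.1% formaldehyde, proximity-ligated using BsaI/T4 ligase for 1 h at 37 °C, PCR-amplified and read on an Illumina NextSeq500. Each hexamer's frequency of reads for a factor, divided by the matching frequency for the tag-only sample, gives the binding signal.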

For a further test, the target named is ETV5 (Homo sapiens, UniProt P41161 1-510). The conditions noted are these: protein: recombinant; tags: N-terminal GST; dsDNA, one strand shown. In a few lines:
as §1

For another test, the target named is HSF1 (Homo sapiens, UniProt Q00613 1-529). The conditions noted are these: protein: recombinant; tags: N-terminal GST; chain copies: 3; dsDNA, one strand shown. Summed up:
as §1

For another test, the target named is T2, SPIC (Homo sapiens, UniProt Q8N5J4 1-248).
T2 sequence: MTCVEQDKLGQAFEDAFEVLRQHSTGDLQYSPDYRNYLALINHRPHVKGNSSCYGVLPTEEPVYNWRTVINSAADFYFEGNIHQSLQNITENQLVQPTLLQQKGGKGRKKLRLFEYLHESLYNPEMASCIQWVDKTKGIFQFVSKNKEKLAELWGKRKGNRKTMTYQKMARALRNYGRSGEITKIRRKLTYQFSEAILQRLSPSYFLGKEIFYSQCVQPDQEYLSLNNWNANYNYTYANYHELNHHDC
The following applies: protein: recombinant; tags: N-terminal GST; dsDNA, one strand shown. Summed up: as §1

The target of another test is ELF4 (Homo sapiens, UniProt Q99607 1-663). The conditions noted are these: protein: recombinant; tags: N-terminal GST; dsDNA, one strand shown. Summed up:
as §1

The next test has as its target T3, ELK4 (Homo sapiens, UniProt P28324-2 1-405).
T3 sequence: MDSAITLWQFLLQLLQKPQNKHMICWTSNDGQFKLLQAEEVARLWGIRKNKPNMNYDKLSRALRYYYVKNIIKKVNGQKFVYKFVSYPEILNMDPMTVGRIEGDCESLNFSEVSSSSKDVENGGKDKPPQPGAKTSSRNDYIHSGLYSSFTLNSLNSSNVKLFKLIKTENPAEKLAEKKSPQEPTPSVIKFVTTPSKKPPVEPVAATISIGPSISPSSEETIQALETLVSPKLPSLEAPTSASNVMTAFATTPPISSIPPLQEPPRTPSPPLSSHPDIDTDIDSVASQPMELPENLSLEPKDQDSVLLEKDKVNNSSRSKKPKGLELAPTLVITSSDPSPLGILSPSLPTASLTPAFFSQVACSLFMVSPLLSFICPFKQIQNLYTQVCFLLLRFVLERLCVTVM
The conditions noted are these: protein: recombinant; tags: N-terminal GST; dsDNA, one strand shown. Summed up: as §1

The target of the next test is T4, ETV2 (Homo sapiens, UniProt O00321 1-342).
T4 sequence: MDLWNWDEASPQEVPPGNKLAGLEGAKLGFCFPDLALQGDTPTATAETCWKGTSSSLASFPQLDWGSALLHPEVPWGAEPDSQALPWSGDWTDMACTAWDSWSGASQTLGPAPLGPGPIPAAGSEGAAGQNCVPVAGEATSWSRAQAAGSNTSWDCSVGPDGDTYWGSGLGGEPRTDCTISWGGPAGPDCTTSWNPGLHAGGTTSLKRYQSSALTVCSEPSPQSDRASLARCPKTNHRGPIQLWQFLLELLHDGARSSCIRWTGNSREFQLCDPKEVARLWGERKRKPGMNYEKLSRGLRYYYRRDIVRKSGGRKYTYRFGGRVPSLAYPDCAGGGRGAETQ
The following applies: protein: recombinant; tags: N-terminal GST; dsDNA, one strand shown. In a few lines:
as §1

A further test concerns the target T5, ELF3 (Homo sapiens, UniProt P78545 1-371).
T5 sequence: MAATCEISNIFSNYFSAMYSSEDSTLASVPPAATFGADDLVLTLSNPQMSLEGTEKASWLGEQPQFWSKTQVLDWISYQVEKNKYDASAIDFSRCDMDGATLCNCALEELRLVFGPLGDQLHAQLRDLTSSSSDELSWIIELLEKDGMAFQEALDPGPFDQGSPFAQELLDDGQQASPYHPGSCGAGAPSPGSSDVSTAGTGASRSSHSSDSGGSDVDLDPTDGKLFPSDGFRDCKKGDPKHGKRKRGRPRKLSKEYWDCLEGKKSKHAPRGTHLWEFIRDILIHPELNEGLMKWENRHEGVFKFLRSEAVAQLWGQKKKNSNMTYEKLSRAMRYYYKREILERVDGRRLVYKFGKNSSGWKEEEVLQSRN
The following applies: protein: recombinant; tags: N-terminal GST; dsDNA, one strand shown. In a few lines: as §1

The target of the next test is CRX (Homo sapiens, UniProt O43186 1-299). The following applies: protein: recombinant; tags: N-terminal GST; dsDNA, one strand shown. In a few lines:
as §1

The next test deals with ETV1 (Homo sapiens, UniProt P50549 1-477). The conditions noted are these: protein: recombinant; tags: N-terminal GST; dsDNA, one strand shown. Summed up: as §1
ETV1, sequence (P50549 whole entry): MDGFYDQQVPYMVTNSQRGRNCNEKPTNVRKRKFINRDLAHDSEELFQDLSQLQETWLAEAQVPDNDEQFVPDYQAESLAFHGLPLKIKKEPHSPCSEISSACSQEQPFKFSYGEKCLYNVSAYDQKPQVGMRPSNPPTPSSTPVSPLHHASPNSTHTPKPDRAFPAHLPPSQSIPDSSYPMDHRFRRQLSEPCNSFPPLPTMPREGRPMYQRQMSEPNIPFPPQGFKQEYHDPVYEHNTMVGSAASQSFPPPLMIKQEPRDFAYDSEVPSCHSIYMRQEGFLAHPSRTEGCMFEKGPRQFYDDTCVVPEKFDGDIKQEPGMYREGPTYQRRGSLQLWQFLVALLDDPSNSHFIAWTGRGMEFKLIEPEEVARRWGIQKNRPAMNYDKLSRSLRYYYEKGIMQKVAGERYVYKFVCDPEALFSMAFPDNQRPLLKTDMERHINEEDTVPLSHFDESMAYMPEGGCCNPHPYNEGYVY
The target of another test is T6, ERF (Homo sapiens, UniProt P50548 1-548).
T6 sequence: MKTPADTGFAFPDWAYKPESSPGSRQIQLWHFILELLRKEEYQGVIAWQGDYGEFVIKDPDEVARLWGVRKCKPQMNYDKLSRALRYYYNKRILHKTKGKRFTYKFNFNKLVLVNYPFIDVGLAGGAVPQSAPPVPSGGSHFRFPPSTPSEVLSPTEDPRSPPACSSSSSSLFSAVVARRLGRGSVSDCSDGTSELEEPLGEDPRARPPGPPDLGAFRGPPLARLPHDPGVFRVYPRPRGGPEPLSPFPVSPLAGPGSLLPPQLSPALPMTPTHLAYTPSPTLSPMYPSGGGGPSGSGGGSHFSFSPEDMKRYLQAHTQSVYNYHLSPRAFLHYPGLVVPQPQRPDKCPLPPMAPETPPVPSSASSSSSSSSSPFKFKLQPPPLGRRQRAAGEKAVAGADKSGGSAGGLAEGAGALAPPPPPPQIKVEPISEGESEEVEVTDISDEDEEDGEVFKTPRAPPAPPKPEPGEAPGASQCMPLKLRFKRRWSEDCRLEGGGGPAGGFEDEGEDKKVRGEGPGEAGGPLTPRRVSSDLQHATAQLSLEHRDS
The following applies: protein: recombinant; tags: N-terminal GST; dsDNA, one strand shown. In a few lines:
as §1

The next test addresses T7, ETV3L (Homo sapiens, UniProt Q6ZN32 1-361).
T7 sequence: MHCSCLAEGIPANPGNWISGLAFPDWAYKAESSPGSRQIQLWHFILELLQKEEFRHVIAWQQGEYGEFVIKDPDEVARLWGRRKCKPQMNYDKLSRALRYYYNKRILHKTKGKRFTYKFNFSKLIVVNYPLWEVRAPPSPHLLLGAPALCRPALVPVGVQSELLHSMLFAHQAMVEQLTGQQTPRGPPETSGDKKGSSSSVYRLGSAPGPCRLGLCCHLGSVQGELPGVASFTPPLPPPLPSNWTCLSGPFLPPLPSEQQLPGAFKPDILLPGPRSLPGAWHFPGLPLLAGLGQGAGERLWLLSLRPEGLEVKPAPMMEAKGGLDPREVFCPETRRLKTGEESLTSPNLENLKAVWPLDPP
The following applies: protein: recombinant; tags: N-terminal GST; dsDNA, one strand shown. Summed up: as §1

The next test deals with T8, ETS2 (Homo sapiens, UniProt P15036 1-469).
T8 sequence: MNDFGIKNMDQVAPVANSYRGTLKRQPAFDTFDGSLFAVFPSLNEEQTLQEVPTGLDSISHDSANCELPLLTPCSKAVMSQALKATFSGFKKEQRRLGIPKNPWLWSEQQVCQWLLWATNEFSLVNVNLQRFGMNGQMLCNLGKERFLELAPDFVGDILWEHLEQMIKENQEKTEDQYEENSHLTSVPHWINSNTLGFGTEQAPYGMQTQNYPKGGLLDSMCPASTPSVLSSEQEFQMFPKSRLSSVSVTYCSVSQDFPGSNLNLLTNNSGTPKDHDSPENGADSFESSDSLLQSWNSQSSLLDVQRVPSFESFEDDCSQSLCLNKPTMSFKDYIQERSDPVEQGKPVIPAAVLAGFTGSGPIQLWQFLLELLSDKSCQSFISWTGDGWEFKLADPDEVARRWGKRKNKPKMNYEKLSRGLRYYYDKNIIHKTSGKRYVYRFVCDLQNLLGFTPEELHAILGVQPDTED
The conditions noted are these: protein: recombinant; tags: N-terminal GST; dsDNA, one strand shown. In a few lines:
as §1

The target in another test is T9, SPDEF (Homo sapiens, UniProt O95238 1-335).
T9 sequence: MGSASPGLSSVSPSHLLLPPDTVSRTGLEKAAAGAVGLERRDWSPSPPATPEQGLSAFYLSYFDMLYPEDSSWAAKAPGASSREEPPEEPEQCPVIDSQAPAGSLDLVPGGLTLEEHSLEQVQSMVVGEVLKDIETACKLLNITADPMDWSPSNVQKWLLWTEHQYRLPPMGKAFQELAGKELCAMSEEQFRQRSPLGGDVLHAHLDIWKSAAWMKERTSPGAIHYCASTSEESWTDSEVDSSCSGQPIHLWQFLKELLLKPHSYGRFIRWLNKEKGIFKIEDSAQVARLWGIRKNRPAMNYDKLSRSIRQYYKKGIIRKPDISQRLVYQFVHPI
The conditions noted are these: protein: recombinant; tags: N-terminal GST; dsDNA, one strand shown. Summed up:
as §1

In another test the target is T10, ETV7 (Homo sapiens, UniProt Q9Y603 1-341).
T10 sequence: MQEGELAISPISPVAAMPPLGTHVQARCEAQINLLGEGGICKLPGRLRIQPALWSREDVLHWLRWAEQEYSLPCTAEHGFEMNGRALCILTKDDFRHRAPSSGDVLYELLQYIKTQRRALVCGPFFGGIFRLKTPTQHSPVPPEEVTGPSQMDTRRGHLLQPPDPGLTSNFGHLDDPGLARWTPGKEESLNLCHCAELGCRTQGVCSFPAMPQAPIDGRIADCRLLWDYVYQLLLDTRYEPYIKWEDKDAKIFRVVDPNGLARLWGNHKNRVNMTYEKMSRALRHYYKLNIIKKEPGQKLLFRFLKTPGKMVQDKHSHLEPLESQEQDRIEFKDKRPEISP
The conditions noted are these: protein: recombinant; tags: N-terminal GST; dsDNA, one strand shown. In a few lines:
as §1

For a further test, the target named is T11, ELF5 (Homo sapiens, UniProt Q9UKW6-2 1-255).
T11 sequence: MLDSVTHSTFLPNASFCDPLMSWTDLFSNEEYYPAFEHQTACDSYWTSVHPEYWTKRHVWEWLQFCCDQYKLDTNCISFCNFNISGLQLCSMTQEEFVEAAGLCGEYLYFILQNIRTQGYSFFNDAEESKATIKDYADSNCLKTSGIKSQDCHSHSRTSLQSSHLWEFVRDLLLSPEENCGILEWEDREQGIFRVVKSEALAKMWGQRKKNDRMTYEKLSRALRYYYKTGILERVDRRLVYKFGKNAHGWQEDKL
The conditions noted are these: protein: recombinant; tags: N-terminal GST; dsDNA, one strand shown. In a few lines: as §1

The target in the next test is T12, ETV3 (Homo sapiens, UniProt P41162-2 1-143).
T12 sequence: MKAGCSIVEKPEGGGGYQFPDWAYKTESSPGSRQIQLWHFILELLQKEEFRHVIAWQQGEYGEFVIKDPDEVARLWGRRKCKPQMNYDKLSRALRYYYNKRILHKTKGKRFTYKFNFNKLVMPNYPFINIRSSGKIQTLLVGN
The following applies: protein: recombinant; tags: N-terminal GST; dsDNA, one strand shown. In a few lines:
as §1

The next test has as its target ETV6 (Homo sapiens, UniProt P41212 1-452). The conditions noted are these: protein: recombinant; tags: N-terminal GST; dsDNA, one strand shown. In a few lines:
as §1

ETV6, sequence (P41212 whole entry): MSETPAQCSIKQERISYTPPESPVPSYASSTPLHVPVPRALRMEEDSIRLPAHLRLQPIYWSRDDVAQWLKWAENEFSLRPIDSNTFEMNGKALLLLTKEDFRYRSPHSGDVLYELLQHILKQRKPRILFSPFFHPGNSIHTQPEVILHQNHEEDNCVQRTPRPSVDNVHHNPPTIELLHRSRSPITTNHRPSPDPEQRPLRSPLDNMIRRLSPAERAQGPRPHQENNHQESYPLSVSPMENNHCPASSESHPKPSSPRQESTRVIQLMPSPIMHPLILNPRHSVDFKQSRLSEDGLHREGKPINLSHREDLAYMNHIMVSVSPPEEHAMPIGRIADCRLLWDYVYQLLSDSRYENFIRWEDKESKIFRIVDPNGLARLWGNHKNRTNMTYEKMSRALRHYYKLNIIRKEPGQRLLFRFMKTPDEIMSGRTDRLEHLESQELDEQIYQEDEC
HSF1, sequence (Q00613 whole entry): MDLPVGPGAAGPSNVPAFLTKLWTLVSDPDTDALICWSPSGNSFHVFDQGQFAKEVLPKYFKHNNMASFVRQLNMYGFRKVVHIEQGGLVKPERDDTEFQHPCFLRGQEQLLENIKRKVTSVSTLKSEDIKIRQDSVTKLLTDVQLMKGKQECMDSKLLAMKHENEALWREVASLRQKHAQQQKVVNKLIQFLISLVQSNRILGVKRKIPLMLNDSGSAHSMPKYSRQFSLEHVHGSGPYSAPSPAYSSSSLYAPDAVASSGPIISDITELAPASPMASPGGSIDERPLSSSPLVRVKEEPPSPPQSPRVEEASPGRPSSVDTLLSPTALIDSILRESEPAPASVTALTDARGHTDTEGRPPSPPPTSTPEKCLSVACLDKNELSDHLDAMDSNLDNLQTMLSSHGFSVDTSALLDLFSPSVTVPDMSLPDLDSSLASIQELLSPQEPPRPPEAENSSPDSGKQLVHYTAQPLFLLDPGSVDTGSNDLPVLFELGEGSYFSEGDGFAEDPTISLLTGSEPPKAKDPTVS
ELF4, sequence (Q99607 whole entry): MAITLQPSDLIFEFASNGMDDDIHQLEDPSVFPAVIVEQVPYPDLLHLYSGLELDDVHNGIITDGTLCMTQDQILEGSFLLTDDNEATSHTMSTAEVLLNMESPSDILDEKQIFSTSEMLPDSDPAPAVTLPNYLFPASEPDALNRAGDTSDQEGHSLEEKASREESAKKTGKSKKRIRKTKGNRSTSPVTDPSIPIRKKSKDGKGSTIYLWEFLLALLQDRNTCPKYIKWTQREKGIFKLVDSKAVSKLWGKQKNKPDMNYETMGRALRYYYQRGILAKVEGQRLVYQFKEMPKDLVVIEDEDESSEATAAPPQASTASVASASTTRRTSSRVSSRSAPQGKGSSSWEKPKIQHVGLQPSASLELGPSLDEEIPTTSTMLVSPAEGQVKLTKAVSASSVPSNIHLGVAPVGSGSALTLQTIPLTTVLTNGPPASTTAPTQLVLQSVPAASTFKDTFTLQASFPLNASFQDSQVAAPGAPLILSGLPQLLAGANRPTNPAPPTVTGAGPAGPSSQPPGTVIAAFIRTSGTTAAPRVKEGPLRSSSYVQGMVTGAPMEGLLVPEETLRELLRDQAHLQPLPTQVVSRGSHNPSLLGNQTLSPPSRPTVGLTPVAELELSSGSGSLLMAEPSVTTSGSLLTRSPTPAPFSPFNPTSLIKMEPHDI
ETV5, sequence (P41161 whole entry): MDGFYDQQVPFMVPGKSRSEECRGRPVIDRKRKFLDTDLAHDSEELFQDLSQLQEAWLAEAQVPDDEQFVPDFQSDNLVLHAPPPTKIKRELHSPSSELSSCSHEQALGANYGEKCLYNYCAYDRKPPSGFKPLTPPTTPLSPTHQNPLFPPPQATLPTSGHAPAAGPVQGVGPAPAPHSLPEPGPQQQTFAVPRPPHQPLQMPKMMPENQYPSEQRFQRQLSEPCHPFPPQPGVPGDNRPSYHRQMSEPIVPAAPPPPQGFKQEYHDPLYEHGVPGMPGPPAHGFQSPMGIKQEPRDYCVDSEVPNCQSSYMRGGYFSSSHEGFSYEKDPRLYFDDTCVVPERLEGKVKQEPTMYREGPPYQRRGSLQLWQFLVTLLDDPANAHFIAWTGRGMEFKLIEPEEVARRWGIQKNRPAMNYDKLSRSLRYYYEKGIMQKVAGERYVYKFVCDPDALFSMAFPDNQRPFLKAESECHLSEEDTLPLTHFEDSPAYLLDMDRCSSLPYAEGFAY
CRX, sequence (O43186 whole entry): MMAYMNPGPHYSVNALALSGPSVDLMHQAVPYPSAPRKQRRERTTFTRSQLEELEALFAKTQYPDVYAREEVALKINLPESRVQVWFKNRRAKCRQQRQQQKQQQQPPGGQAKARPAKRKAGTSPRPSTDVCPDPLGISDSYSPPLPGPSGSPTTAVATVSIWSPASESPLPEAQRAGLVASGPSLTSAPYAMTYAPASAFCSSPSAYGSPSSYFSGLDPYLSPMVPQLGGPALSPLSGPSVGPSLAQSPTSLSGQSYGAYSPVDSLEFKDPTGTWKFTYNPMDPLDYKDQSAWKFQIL

Consider CCTCAG, for which the binding signal with FEV is 1.21 fold enrichment (6-mer frequency, TF over GST control); in the test with ETV5, 1.12 fold enrichment (6-mer frequency, TF over GST control); with HSF1, 1.07 fold enrichment (6-mer frequency, TF over GST control); with SPIC, 1.17 fold enrichment (6-mer frequency, TF over GST control); with ELF4 it was 1.3 fold enrichment (6-mer frequency, TF over GST control); with ELK4 it was 1.4 fold enrichment (6-mer frequency, TF over GST control). In addition, the binding signal in the test with ETV2 is 1.37 fold enrichment (6-mer frequency, TF over GST control); with ELF3, 1.35 fold enrichment (6-mer frequency, TF over GST control); in the test with CRX, 1.15 fold enrichment (6-mer frequency, TF over GST control); with ETV1, 1.13 fold enrichment (6-mer frequency, TF over GST control); with ERF it was 1.35 fold enrichment (6-mer frequency, TF over GST control); in the test with ETV3L, 1.27 fold enrichment (6-mer frequency, TF over GST control). Also, the binding signal with ETS2 is 1.25 fold enrichment (6-mer frequency, TF over GST control); with SPDEF it was 1.1 fold enrichment (6-mer frequency, TF over GST control); with ETV7 it was 1.1 fold enrichment (6-mer frequency, TF over GST control); with ELF5, 1.14 fold enrichment (6-mer frequency, TF over GST control); with ETV3, 1.17 fold enrichment (6-mer frequency, TF over GST control); with ETV6, 1.15 fold enrichment (6-mer frequency, TF over GST control).
